Laboratory results from ChEMBL document CHEMBL1961873, “Compounds: GSK PKIS; Assays: Nanosyn kinase panel” (2012).

Tests used:
[1] = molecular target: Tyrosine-protein kinase SYK (Homo sapiens) (UniProt P43405); conditions: at 1 µM
[2] = molecular target: T1, Tyrosine-protein kinase Tec (Homo sapiens) (UniProt P42680); conditions: at 0.1 µM
T1 sequence (whole entry): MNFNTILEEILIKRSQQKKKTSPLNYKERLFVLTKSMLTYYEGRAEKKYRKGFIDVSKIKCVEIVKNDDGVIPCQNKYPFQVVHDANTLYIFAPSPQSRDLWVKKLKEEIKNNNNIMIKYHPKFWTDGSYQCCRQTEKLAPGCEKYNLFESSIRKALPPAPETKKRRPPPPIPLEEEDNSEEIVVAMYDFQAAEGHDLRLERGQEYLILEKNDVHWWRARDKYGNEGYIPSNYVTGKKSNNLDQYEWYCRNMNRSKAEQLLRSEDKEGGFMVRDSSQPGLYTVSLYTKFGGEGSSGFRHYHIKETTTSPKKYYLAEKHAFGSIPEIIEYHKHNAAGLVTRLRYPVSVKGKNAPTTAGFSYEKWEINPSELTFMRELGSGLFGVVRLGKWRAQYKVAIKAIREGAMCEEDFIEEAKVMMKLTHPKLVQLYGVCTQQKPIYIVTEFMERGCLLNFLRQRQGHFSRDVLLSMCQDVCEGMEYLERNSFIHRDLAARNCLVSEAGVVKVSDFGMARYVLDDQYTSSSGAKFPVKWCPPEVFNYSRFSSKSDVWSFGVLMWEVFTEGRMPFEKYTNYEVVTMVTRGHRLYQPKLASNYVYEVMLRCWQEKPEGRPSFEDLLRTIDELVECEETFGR

[3] = molecular target: T1, Tyrosine-protein kinase Tec (Homo sapiens); conditions: at 1 µM
[4] = molecular target: Angiopoietin-1 receptor (Homo sapiens) (UniProt Q02763); conditions: at 0.1 µM
[5] = molecular target: Angiopoietin-1 receptor (Homo sapiens) (UniProt Q02763); conditions: at 1 µM
[6] = molecular target: T2, Non-receptor tyrosine-protein kinase TNK1 (Homo sapiens) (UniProt Q13470); conditions: at 0.1 µM
T2 sequence (whole entry): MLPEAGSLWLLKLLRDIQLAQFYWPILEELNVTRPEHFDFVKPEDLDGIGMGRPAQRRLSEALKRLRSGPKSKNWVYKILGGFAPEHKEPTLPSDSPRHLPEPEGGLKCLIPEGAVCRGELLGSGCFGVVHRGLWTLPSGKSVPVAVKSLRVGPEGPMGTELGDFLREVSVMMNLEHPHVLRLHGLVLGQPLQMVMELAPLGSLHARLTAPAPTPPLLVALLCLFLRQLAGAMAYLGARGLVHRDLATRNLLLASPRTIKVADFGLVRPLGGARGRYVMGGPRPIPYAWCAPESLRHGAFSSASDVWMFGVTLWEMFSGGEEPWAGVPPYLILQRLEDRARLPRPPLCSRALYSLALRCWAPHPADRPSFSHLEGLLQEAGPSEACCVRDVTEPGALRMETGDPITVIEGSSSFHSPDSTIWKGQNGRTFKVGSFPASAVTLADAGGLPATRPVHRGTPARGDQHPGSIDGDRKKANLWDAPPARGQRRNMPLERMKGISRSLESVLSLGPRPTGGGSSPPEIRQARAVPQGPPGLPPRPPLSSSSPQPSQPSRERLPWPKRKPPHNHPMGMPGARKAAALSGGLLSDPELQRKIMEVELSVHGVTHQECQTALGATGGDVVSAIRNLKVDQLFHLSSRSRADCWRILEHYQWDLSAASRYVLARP

[7] = molecular target: T2, Non-receptor tyrosine-protein kinase TNK1 (Homo sapiens); conditions: at 1 µM
[8] = molecular target: Activated CDC42 kinase 1 (Homo sapiens) (UniProt Q07912); conditions: at 0.1 µM
[9] = molecular target: Activated CDC42 kinase 1 (Homo sapiens) (UniProt Q07912); conditions: at 1 µM
[10] = molecular target: High affinity nerve growth factor receptor (Homo sapiens) (UniProt P04629); conditions: at 0.1 µM
[11] = molecular target: High affinity nerve growth factor receptor (Homo sapiens) (UniProt P04629); conditions: at 1 µM
[12] = molecular target: BDNF/NT-3 growth factors receptor (Homo sapiens) (UniProt Q16620); conditions: at 0.1 µM
[13] = molecular target: BDNF/NT-3 growth factors receptor (Homo sapiens) (UniProt Q16620); conditions: at 1 µM
[14] = molecular target: NT-3 growth factor receptor (Homo sapiens) (UniProt Q16288); conditions: at 0.1 µM
[15] = molecular target: NT-3 growth factor receptor (Homo sapiens) (UniProt Q16288); conditions: at 1 µM
[16] = molecular target: T3, Tyrosine-protein kinase TXK (Homo sapiens) (UniProt P42681); conditions: at 0.1 µM
T3 sequence (whole entry): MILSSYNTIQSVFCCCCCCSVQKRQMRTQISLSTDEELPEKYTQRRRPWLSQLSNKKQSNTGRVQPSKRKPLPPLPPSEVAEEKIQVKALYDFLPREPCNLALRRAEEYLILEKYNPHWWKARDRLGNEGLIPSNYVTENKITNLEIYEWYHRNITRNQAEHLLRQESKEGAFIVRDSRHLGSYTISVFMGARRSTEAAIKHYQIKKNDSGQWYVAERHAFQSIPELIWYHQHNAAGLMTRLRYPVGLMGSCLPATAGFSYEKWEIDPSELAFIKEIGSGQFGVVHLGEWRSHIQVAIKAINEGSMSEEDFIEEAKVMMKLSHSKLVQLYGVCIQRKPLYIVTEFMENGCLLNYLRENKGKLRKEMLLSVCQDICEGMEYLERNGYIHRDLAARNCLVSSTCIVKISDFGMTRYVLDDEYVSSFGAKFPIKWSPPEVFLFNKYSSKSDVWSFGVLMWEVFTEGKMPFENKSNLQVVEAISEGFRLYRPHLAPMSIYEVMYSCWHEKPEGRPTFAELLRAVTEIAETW

[17] = molecular target: T3, Tyrosine-protein kinase TXK (Homo sapiens); conditions: at 1 µM
[18] = molecular target: Non-receptor tyrosine-protein kinase TYK2 (Homo sapiens) (UniProt P29597); conditions: at 0.1 µM;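 further: each value is a mean of the inhibition readings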
[19] = molecular target: T4, Dual specificity protein kinase TTK (Homo sapiens) (UniProt P33981); conditions: at 1 µM;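 further: reported figures are mean TTK inhibition at 1 µM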
T4 sequence (whole entry): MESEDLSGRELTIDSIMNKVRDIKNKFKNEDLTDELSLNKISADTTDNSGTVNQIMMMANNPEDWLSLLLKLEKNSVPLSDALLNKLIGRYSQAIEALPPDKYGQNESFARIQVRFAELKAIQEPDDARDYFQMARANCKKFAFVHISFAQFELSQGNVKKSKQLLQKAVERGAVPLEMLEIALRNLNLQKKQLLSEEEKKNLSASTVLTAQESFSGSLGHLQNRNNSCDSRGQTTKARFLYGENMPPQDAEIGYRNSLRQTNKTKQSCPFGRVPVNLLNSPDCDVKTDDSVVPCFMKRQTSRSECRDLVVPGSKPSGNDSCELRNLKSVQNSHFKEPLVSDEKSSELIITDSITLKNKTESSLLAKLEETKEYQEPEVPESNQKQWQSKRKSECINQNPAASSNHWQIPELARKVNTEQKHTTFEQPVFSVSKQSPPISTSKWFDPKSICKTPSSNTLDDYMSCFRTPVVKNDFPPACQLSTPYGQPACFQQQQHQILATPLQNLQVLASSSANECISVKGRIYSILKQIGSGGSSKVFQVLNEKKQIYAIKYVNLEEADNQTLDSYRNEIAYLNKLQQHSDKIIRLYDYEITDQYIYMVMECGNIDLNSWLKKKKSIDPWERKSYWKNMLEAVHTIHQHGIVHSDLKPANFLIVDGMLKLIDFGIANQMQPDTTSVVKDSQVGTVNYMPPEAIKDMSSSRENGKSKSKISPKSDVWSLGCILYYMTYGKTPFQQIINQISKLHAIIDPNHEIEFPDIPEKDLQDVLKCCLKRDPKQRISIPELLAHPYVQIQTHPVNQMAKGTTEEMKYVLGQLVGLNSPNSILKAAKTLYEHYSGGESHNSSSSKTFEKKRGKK

[20] = molecular target: T5, Aurora kinase A (Homo sapiens) (UniProt O14965); conditions: at 0.1 µM;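 further: each reported value is a mean percent inhibition of Aurora-A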
T5 sequence (whole entry): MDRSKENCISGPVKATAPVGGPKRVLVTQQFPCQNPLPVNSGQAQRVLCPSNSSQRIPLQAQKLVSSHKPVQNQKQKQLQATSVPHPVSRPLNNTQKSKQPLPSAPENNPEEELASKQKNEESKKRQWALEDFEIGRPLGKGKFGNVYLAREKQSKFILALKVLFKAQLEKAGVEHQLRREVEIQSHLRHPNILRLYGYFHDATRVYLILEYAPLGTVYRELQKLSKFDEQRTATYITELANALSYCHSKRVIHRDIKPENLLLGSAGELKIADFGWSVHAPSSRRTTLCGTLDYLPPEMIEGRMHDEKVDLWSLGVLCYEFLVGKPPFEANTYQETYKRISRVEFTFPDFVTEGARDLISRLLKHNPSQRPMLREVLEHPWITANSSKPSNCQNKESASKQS

BDNF/NT-3 growth factors receptor (Homo sapiens), sequence (Q16620 32-822 limits assumed): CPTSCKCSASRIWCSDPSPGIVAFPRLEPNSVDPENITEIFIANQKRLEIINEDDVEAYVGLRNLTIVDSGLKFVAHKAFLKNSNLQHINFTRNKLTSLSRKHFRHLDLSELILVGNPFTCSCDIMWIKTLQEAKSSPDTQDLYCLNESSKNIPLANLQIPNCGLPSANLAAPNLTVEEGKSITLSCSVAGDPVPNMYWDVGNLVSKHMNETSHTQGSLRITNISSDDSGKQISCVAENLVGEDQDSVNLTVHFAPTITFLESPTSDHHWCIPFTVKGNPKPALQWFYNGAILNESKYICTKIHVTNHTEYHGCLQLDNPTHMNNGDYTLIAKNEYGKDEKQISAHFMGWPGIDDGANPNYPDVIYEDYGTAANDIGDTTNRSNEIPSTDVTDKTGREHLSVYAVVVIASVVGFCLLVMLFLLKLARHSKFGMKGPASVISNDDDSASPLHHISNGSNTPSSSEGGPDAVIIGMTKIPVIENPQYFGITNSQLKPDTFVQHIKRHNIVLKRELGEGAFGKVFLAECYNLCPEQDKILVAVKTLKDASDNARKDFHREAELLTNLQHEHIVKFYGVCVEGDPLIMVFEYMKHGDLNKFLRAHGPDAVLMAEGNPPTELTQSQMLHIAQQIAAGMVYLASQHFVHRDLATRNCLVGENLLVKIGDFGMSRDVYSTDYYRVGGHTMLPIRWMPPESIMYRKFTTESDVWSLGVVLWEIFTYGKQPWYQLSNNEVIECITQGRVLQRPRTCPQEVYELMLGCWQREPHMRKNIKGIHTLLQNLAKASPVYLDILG
NT-3 growth factor receptor (Homo sapiens), sequence (Q16288 32-839 limits assumed): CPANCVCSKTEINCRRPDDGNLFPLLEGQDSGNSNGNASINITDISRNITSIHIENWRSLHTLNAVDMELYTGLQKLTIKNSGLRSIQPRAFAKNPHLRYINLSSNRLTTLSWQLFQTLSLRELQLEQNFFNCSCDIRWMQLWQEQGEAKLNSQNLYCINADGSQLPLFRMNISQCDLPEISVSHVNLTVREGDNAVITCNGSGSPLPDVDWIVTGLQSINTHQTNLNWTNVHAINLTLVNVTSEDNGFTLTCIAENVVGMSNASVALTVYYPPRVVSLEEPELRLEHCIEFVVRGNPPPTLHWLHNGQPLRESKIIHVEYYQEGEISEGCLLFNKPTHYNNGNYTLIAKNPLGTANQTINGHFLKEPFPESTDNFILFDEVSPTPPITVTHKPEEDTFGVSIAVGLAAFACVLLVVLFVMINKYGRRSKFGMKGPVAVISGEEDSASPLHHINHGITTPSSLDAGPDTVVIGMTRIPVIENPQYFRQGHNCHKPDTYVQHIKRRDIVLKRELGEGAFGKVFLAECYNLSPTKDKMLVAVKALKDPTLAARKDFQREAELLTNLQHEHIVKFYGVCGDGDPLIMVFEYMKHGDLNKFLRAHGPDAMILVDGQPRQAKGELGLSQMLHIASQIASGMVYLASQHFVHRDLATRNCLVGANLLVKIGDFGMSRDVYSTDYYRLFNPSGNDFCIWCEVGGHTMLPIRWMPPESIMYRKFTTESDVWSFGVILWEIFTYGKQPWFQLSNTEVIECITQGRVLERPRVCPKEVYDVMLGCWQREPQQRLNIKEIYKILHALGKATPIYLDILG
Angiopoietin-1 receptor (Homo sapiens), sequence (Q02763 whole entry): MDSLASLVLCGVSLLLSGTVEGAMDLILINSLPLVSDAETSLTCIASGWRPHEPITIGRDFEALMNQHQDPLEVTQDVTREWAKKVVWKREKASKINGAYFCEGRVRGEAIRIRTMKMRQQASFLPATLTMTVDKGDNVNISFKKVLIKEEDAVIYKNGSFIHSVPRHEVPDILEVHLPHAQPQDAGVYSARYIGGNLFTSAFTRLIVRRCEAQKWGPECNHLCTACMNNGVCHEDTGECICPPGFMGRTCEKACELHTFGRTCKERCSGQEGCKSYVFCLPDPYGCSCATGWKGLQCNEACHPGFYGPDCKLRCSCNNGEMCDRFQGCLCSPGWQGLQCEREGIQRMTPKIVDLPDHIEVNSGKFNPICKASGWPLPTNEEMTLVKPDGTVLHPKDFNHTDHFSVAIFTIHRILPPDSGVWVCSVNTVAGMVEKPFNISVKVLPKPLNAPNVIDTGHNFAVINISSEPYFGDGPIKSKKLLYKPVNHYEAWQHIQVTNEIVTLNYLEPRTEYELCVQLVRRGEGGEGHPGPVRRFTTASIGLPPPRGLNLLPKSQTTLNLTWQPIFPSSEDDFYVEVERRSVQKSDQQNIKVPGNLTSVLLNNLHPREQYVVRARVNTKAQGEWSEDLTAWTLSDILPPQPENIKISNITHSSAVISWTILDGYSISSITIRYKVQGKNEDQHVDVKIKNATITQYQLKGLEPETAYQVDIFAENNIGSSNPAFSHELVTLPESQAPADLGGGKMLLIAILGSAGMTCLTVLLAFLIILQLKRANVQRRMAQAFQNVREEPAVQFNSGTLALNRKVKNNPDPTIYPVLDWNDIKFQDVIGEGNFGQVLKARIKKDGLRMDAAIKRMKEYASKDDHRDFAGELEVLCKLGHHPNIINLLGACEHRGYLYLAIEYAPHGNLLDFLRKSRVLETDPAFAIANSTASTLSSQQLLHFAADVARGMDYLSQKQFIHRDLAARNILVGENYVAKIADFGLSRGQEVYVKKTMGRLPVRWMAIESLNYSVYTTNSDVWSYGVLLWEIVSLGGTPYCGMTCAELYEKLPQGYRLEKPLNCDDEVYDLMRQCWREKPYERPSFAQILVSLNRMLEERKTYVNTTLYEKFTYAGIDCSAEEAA
Activated CDC42 kinase 1 (Homo sapiens), sequence (Q07912 whole entry, looked up): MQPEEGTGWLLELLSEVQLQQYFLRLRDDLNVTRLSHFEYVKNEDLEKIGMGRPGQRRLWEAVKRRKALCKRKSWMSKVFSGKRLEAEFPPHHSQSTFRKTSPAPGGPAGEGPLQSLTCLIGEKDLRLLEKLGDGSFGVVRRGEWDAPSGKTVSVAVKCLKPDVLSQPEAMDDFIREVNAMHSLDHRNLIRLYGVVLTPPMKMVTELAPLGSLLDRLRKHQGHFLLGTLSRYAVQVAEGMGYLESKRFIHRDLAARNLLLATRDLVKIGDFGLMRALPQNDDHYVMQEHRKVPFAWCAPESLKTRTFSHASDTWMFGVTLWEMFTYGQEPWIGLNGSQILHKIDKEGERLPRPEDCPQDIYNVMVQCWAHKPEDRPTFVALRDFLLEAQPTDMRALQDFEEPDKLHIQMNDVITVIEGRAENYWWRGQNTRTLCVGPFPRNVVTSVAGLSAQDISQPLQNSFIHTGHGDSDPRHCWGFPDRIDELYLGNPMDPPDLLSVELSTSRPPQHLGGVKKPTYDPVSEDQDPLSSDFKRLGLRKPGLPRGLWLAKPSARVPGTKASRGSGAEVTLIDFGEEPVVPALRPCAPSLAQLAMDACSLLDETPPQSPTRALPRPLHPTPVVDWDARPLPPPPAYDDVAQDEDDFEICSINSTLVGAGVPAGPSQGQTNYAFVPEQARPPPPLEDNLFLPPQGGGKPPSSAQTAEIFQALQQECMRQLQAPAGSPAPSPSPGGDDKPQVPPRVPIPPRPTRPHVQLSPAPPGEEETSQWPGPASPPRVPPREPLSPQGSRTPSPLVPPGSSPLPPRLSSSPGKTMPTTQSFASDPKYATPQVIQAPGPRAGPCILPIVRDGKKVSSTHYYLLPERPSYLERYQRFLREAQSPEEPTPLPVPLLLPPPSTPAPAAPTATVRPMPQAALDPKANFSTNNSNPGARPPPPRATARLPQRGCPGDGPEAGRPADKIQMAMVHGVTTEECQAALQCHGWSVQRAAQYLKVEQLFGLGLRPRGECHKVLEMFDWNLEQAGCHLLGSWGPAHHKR
High affinity nerve growth factor receptor (Homo sapiens), sequence (P04629 33-796 limits assumed): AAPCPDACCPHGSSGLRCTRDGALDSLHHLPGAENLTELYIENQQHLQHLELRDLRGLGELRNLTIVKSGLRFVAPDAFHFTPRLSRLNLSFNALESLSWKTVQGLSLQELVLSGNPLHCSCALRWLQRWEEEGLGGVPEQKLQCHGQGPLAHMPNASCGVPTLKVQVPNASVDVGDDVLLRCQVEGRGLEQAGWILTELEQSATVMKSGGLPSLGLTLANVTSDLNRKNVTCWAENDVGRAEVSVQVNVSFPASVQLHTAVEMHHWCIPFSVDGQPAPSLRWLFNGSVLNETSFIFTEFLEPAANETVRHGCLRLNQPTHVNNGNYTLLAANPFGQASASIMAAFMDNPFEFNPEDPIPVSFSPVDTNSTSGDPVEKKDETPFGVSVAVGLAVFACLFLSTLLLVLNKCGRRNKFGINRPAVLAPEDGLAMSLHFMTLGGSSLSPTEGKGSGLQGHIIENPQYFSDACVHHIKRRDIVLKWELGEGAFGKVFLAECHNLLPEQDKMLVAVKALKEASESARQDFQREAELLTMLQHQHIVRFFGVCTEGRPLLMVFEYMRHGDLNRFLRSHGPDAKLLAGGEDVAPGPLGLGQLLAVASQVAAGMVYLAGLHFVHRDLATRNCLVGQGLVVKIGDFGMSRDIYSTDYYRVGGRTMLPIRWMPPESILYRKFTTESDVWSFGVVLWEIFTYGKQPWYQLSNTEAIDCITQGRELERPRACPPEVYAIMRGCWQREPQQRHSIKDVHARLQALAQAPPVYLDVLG

Compound	inhibition [1] [%]	inhibition [2] [%]	inhibition [3] [%]	inhibition [4] [%]	inhibition [5] [%]	inhibition [6] [%]	inhibition [7] [%]	inhibition [8] [%]	inhibition [9] [%]	inhibition [10] [%]	inhibition [11] [%]	inhibition [12] [%]	inhibition [13] [%]	inhibition [14] [%]	inhibition [15] [%]	inhibition [16] [%]	inhibition [17] [%]	inhibition [18] [%]	inhibition [19] [%]	inhibition [20] [%]
CCNC(=O)O[C@H]1CN[C@H](C#Cc2cc3ncnc(Nc4ccc(OCc5cccc(F)c5)c(Cl)c4)c3s2)C1	0.53	4.9	5.79	1.23	3.88	3.2	10.3	1.33	1.05	4.7	3.06	3.01	1.6	2.47	1.74	3.06	3.99	-3.3	10.4	1.24
COc1ccc(-c2cc3c(N)ncnc3o2)cc1	-0.57	-1.03	3.07	2.49	2.73	-0.85	6.1	-0.17	1.96	-0.83	2.94	-0.36	1.81	0.53	0.25	0.91	2.2	-0.95	0.09	0.51
CC(=O)Nc1cccc(C#Cc2cncnc2Nc2ccc(OCc3cccc(F)c3)c(Cl)c2)c1	0.71	5.52	8.88	1.44	7.33	0.67	1.04	1.8	5.63	0.89	-0.49	0.63	0.88	-1.1	1.69	5.05	8.59	1.05	7.9	2.48
COc1cc2ncn(-c3cc(OCc4ccccc4C(F)(F)F)c(C(=O)N(C)C)s3)c2cc1OC	1.81	0.84	2.14	1.94	3.94	8.67	48.7	0.68	7.7	1.49	8.1	-0.07	7.43	5.43	16.2	1.47	3.4	-4.64	10.4	0.68
COc1cc(Nc2nccc(Nc3ccc4c(C)n[nH]c4c3)n2)cc(OC)c1OC	42.8	23.6	63.1	8.4	49.8	43	77.3	10.1	52.9	12.2	64.1	4.63	41	-0.03	17.3	23.9	61.9	-1.55	8.41	10.2
CCn1c(-c2nonc2N)nc2c(C#CC(C)(C)O)ncc(OC3CCNCC3)c21	1.12	5.92	3.33	4.81	7.95	1.33	0.26	0.61	1.17	2.16	3.24	1.42	1.02	2.31	-0.14	6.03	3.86	0.42	7.59	4.24
COc1ccc(CNC(=O)c2ccc(-c3cc(-c4nnc(C)o4)ccc3C)cc2)cc1	0.6	2.72	3.52	3.37	8.26	6.31	16	3.84	6	-2.81	-1.3	1.54	4.36	2.79	5.45	3.95	3.7	0.15	6.7	-0.94
CCCN1CCC(c2ccc(Nc3nc(Nc4cc(F)ccc4C(N)=O)c4cc[nH]c4n3)c(OC)c2)CC1	73.4	2.15	7.76	2.84	4.59	46.4	92.8	5.57	44.3	1.74	3.87	4.25	9.14	2.83	7.22	3.85	6.29	-2.8	83	2.78
CCN1CCC(CC(=O)Nc2n[nH]c3nnc(-c4cccc(F)c4F)cc23)CC1	-2.27	0.83	2.99	1.5	10.3	1.03	4.94	0.46	1.64	-1.1	-2.79	0.47	0.8	0.17	0.31	-0.72	3.03	0.26	1.38	3.98
CN(C)CCOc1ccc(-c2nc(-c3ccncc3)c(-c3ccc4c(c3)CC/C4=N\O)[nH]2)cc1	-0.9	4.78	5.79	2.29	11.9	2.5	10.2	1.21	2.51	2.02	0.58	1.83	3.37	1.52	2.87	2.32	3.33	-2.09	7.21	1.33
COC(=O)Nc1nc2ccc(S(=O)(=O)c3ccc(NC(=O)Nc4cc(C(F)(F)F)ccc4F)cc3)cc2[nH]1	0.05	3.65	2.49	5.47	10.9	-0.2	-6.28	0.69	0.6	1.94	2.05	0.88	3.21	1.98	3.91	2.55	4.65	-1.55	10.5	3.13
N#Cc1c(NC(=O)c2ccc(F)cc2)sc2c1CCCC2	-0.64	1.75	1.25	1.49	2.44	-1.86	2.53	0.23	0.89	0.08	-0.28	0.21	0.82	0.15	1.15	1.7	2.45	-3.45	2.26	1.91
CC(C)(CO)CNC(=O)c1ccc2c(c1)/C(=N/Nc1ccc(S(N)(=O)=O)cc1)C(=O)N2	-2.05	0.59	5.32	-0.74	0.79	0.66	10.3	-0.56	0.03	1.4	15.6	3.35	31.2	6.89	41.5	-0.15	3.21	-1.38	79.2	11.9
